From PubChem
Hits are enriched below; roughly 6.6% of the tested compounds scored in any of these assays.
Mtb FBA inh = inhibits M. tuberculosis FBA enzyme. actives 2.3% (n = 360,000). inhibition, % at 1 µM. purified M. tuberculosis FBA, fluorescence read-out. P9WQA3; in the data active means inhibition above about 27%;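 further: 0% = vehicle and 100% = reference inhibitor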
Target sequence (P9WQA3 whole entry, looked up): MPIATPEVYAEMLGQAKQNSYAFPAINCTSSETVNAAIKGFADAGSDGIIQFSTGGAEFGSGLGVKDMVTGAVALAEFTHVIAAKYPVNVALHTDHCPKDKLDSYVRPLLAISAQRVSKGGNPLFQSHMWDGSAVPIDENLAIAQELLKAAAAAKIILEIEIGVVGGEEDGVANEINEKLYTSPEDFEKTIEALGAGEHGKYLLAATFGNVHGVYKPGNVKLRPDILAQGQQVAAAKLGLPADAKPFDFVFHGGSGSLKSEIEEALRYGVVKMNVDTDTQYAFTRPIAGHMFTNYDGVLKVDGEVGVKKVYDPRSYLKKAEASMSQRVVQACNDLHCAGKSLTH
BoNT A protease = blocks Botulinum neurotoxin A light chain protease; multiplex microsphere protease substrate cleavage, flow cytometry; inhibition, % at 10 µM; actives 0.17% (n = 360,000); AID 588499; further: plate controls were buffer without enzyme for full effect and enzyme alone for no effect
Anthrax LF inh2 = inhibitors of Bacillus anthracis lethal factor protease | multiplex microsphere protease cleavage assay, LF | inhibition, % at 10 µM | actives 0.12% (n = 360,000); further: plate controls were buffer without enzyme for full effect and enzyme alone for no effect
GDH-TPI counter = GDH-TPI coupled enzyme inhibition counter-screen; GDH-TPI coupled enzyme counterscreen, NADH absorbance; inhibition, % at 4.8 µM; actives 1.2% (n = 360,000); AID 588335; in the data active means inhibition above about 30%;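 further: 0% = DMSO wells and 100% = wells lacking the enzyme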
Bead autofluor = counter-screen for toxin protease inhibitors: compound fluorescence; compound autofluorescence counterscreen, microsphere flow cytometry; hits give high values; fluorescence intensity (no concentration beside the values); actives 3.1% (n = 360,000); AID 624483; in the data active means fluorescence intensity above about 16000; inconclusive means no clear call, values can overlap the other calls
BoNT F protease = blocks Botulinum neurotoxin F light chain protease; inhibition, % at 10 µM; Multiplex microsphere protease cleavage assay, flow cytometry; actives 0.22% (n = 360,000); in the data active means inhibition above about 35%, passing the limit was not always enough; inconclusive means no clear call, values can overlap the other calls; further: plate controls were buffer without enzyme for full effect and enzyme alone for no effect
Starred values were filed as active, the others as inactive; ? = inconclusive; . = no result shown; + = active, no number. Unless noted, no stated cut-off is given here; in the data, active means inhibition above about 30%; inconclusive means no clear call, values can overlap the other calls; inactive means below that.

SMILES | Mtb FBA inh | BoNT A protease | Anthrax LF inh2 | GDH-TPI counter | Bead autofluor | BoNT F protease
O=C(c1ccccc1-c1nc(-c2ccccc2)no1)N1CCOCC1 | -1.1 | 3.7 | -3.5 | -0.5 | 18009* | 4.3
Cc1ccsc1/C=N/NC(=O)c1ccccn1 | 1.6 | 1.5 | -1.6 | 38.5* | 10163 | 13.8
Cc1cccc(NC(=O)Cn2nnc3ccccc32)c1 | -1.1 | -0.7 | 1.2 | -4.8 | 4761 | 5.3
CC1CCCC(C)N1/N=C/c1ccc(C(=O)O)cc1 (stereo unspecified) | -4.1 | -1.7 | -2.3 | -8.6 | 5608 | -2.4
O=C(NCc1cccnc1)/C(=C/c1ccc(-c2ccc(Cl)cc2)o1)S(=O)(=O)c1ccccc1 | 5.0 | 0.2 | -4.0 | 40.5* | 7944 | -0.1
CCn1c(=S)sc2c(=O)n(CC(=O)Nc3ccccc3C(F)(F)F)c(C)nc21 | 0.8 | 0.7 | -1.5 | -1.7 | 4835 | 2.7
CCN(CC)S(=O)(=O)c1ccc(OC)c(NC(=O)c2ccc(-n3cncn3)c([N+](=O)[O-])c2)c1 | 0.0 | -1.8 | 0.4 | 1.4 | ? | 3.1
CC(C)CC(C(=O)NCC1CCCO1)N(C(=O)Cn1nnc(-c2ccc(F)cc2)n1)c1cccc(C(F)(F)F)c1 (stereo unspecified) | -1.7 | ? | -0.7 | 1.8 | 23362* | -1.6
Cn1ccc2c(/C=C/c3ccc(F)cc3)cc3c(c21)C1CCC3O1 (stereo unspecified) | 139.9* | 6.9 | 8.5 | . | 4081 | 6.9
COC(=O)Nc1ccc(NC(C)=O)cc1 | -0.1 | -1.3 | -0.7 | -6.8 | 23186* | -1.2
O=C(OCCN1C(=O)c2ccccc2C1=O)c1cc(S(=O)(=O)N2CCOCC2)ccc1Cl | 7.5 | 0.3 | -1.5 | -4.3 | 2341 | -2.6
CCOC(=O)N1CCN(C(=O)c2cnn3c(C(F)F)cc(-c4ccc(C)cc4)nc23)CC1 | -1.4 | 1.4 | -1.6 | 5.2 | 4602 | 22.0
O=C(Cn1c(CN2CCCCC2)nc2ccccc2c1=O)NCc1ccco1 | -1.4 | 0.0 | -1.9 | 1.4 | 10484 | -7.1
COc1ccc(C2CC(=O)C(C=NCCO)=C(O)C2)cc1 (stereo unspecified) | 0.9 | -28.8 | -17.5 | 5.4 | 10837 | ?
COc1ccc(/C=C/C(=O)Nc2nnc(C(C)C)s2)cc1OC | 5.6 | 0.6 | 12.9 | 34.0* | 5811 | -1.3
Cc1csc2ncc(C(=O)Nc3ccccc3Cl)c(=O)n12 | 2.0 | -0.2 | -0.3 | 4.3 | 5423 | -1.8
COC(=O)CNC(=O)/C=C/c1ccc(OC)cc1 | -0.8 | 0.3 | -5.9 | -7.4 | 19785* | -1.3
O=C(c1cc(-c2ccc(Cl)cc2)n[nH]1)N1CCN(C(=O)c2ccco2)CC1 | -0.3 | 0.2 | -2.0 | 7.4 | 5612 | 1.8
CCOC(=O)c1c(C)nc2cc(C)cc(C)n12 | -4.4 | -0.5 | -8.3 | -0.9 | 4911 | 2.3
O=C(N/N=C/c1ccc(N2CCOCC2)cc1)c1cccs1 | -3.4 | 1.2 | -8.6 | 31.9* | 4500 | -1.3
O=S(=O)(c1ccc2ccccc2c1)N(CC(O)COCc1ccco1)c1ccccc1 (stereo unspecified) | -1.5 | -0.9 | -6.3 | 3.7 | 23464* | -2.5
CCOC(=O)C1CCN(C(=O)CNC(=O)Cn2c(C)cc3ccccc3c2=O)CC1 | 6.6 | 1.8 | -16.3 | 12.0 | 3024 | 4.1
CC1CCc2cc(F)ccc2N1C(=O)CCl (stereo unspecified) | 0.8 | 0.6 | 3.9 | 6.9 | 4688 | 4.4
CC(=O)N1c2ccc(S(=O)(=O)N(C)CC(=O)NCc3ccc(C)cc3)cc2CC1C (stereo unspecified) | 2.5 | -0.1 | 0.9 | 3.7 | 4325 | -1.4
O=c1cc(CO)occ1OCc1cccc(F)c1 | -0.1 | ? | -1.0 | -7.7 | 19821* | 0.4
SMILES | Mtb FBA inh | BoNT A protease | Anthrax LF inh2 | GDH-TPI counter | Bead autofluor | BoNT F protease
COc1ccc(-c2nc3cc(C)ccn3c2NCC2CCCO2)cc1OC (stereo unspecified) | 3.6 | -1.8 | 6.8 | -0.4 | 3872 | ?
C=CCOC(=O)c1sc(NC(=O)c2ccco2)nc1C | 0.4 | 2.9 | -0.3 | 15.9 | 19408* | 2.6
Cc1ccc(CNC(=O)CNS(=O)(=O)c2ccc3nc(C)sc3c2)cc1 | -4.2 | -0.8 | -3.1 | -6.0 | 5011 | -1.6
COC(=O)Cc1c(C)nc2nc(NCc3cccc([N+](=O)[O-])c3)[nH]n2c1=O | 1.4 | 2.2 | -1.9 | -1.9 | 19811* | 1.5
COCCNC(=O)C1(C)CCCN(C(=O)COc2ccccc2)C1 (stereo unspecified) | 0.3 | 0.2 | -6.8 | 12.4 | 2875 | 1.1
Cc1ccc(Cl)c(OCC(=O)NCc2ccco2)c1 | 0.5 | ? | -0.6 | 1.3 | 21508* | -2.6
CC1(C(=O)NS(=O)(=O)c2ccc(Cl)cc2)CCN1C(=O)c1ccccc1CCc1ccccc1 (stereo unspecified) | 2.8 | 0.2 | 1.2 | 12.4 | 2939 | -3.0
O=c1c2ccccc2sn1-c1cc(S(=O)(=O)N2CCOCC2)ccc1N1CCOCC1 | -2.1 | 82.9* | 1.4 | 8.2 | 9835 | 23.4
c1ccc(Cn2c(NCc3ccco3)nc3ccccc32)cc1 | 0.4 | ? | 3.0 | -8.5 | 22272* | 5.2
CCOC(=O)/C=C/C(=O)OCC(=O)Nc1c(Cl)cccc1Cl | -4.4 | 0.8 | 3.5 | -9.6 | 4373 | 0.1
O=C(N/N=C/c1ccc(OCc2ccccc2)cc1)c1cccs1 | 1.3 | 2.5 | -8.8 | 14.6 | 20999* | 5.5
Cc1noc(C)c1C(=O)N1CCC1(C)C(=O)NS(=O)(=O)c1cccs1 (stereo unspecified) | -2.8 | -0.2 | -2.2 | -4.0 | 3604 | -1.5
CNC(=O)NC(=O)CSc1nc2sccc2c(=O)n1-c1ccccc1 | 3.4 | 1.4 | 11.3 | 6.7 | 2977 | 11.0
CC(C)Sc1nc2ccccc2n1CC(=O)NCc1ccc2c(c1)OCO2 | -1.9 | ? | -0.9 | 7.6 | 22521* | 2.7
CS(=O)(=O)N1CCC(C(=O)Nc2ccc(Cl)c(Cl)c2)CC1 | 1.7 | -0.9 | -14.1 | 4.4 | 3467 | -3.8
CCc1ccc2c(CSc3nnnn3C)cc(=O)oc2c1 | 8.1 | -0.3 | 0.9 | 33.8* | 3473 | 2.3
CC(C(=O)Nc1ccc(C(=O)O)cc1)N1C(=O)c2ccccc2C1=O (stereo unspecified) | -1.1 | -0.3 | -2.5 | -17.1 | 20892* | -1.8
Cn1ccnc1SCC(=O)c1cccc(Br)c1 | -0.1 | -0.1 | 0.6 | -1.5 | 19955* | -4.8
COc1ccc(OCC(=O)N(Cc2ccc(C)o2)C2CCS(=O)(=O)C2)cc1 (stereo unspecified) | -0.7 | 3.2 | 1.5 | 11.1 | 4008 | 0.8
COC(=O)c1[nH]c2c(c1C(=O)OC)CCc1ccccc1-2 | 120.5* | -3.3 | -7.7 | 30.5 | 3758 | 17.4
N#CCCn1cc(C(=O)N2CCCCC2)c(-c2ccc([N+](=O)[O-])cc2)n1 | 2.4 | -1.2 | -2.2 | 7.5 | 4634 | -3.8
COc1cccc(-n2c(SCC(N)=O)nc3ccccc3c2=O)c1 | 0.4 | -0.3 | -1.6 | 4.9 | 3468 | -3.2
COc1cc(/C=N/Nc2ccccc2[N+](=O)[O-])cc(OC)c1O | -13.2 | 0.5 | 0.8 | 26.8 | 3453 | -6.2
CCOc1ccc(OCC)c(NS(=O)(=O)c2cn(C)cn2)c1 | 0.4 | 2.9 | -1.5 | -7.4 | 4607 | 1.3
Cc1ccccc1-c1noc(N)c1C#N | 2.9 | -0.8 | -0.2 | 13.1 | 23456* | -4.6
